Experimental data as given in PubChem BioAssay AID1947 (The Scripps Research Institute Molecular Screening Center, 2009).
In all, about 300,000 compounds went through this assay and about 990 (0.33%) were called active. The list comes from a sample in which actives are over-represented; it also holds similar structures and randomly drawn compounds. Values without a mark were called inactive.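 Rule for the calls: active = inhibition above the screen mean inhibition plus 3 SD, computed separately per campaign (cut at about 18% in these data); inactive = the rest.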

Test system: Fam108B (ABHD17B) serine hydrolase [Mus musculus]
Assay: inhibition of Fam108B (ABHD17B) hydrolase – biochemical, fluorescence polarization, counter-screen for RBBP9 inhibitor project, primary screen (AID 1947);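 note: inhibitors lower polarization as less probe binds the enzyme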
Details: recombinant Fam108B, FP-Rh probe fluorescence polarization; at 9.51 µM; hits give high values

First: CCN(CC(=O)NCc1ccc(Cl)cc1)C(=O)CSc1ccccc1
Second: O=C(CCC(=O)n1ncc2ccccc21)NCc1ccccc1Cl
The inhibition of the first is higher: 1.51% for the first, 0.79% for the second.

Going from `CN1/C(=C\C=C2\N=C(c3ccc(F)cc3)OC2=O)C(C)(C)c2ccccc21` to `COc1ccccc1-c1nnc(-c2ccc(F)cc2)o1`, the inhibition rises from -7.15% to -1.04%.

First: COc1ccc(Nc2nc(-c3cccnc3)nc3ccccc23)cn1
Second: CC(=O)Nc1cccc(Nc2nc(-c3cccs3)nc3ccccc23)c1
The inhibition of the first is higher: -1.81% for the first, -19.2% for the second.

First: O=C(C/C(=N\NC(=O)c1ccccc1Br)C(F)(F)F)c1cccs1
Second: COCCNC(=O)c1ccccc1NS(=O)(=O)c1ccc(C)c([N+](=O)[O-])c1
The inhibition of the first is higher: 1.64% for the first, -2.57% for the second.

Going from `Cc1ccc(N/C(N)=N/c2nc(C(F)(F)F)cc(C(F)(F)F)n2)cc1` to `CC(=O)Nc1ccc(Oc2ccc3c(c2)C(=O)NC3=O)cc1`, the inhibition rises from -3.46% to 0.73%.

Going from `CCOc1ccc(NC(=O)COc2ccc(S(=O)(=O)N3CCCC3)cc2)cc1` to `CCOc1ccc(S(=O)(=O)Nc2nccs2)cc1`, the inhibition rises from -2.57% to 2.3%.

First: Cc1ccc(NS(=O)(=O)c2ccc(C)c(NC(=O)COc3ccc4ccccc4c3)c2)c(C)c1
Second: COc1ccccc1NS(=O)(=O)c1ccc(C)c(C(=O)NCC(c2ccco2)N(C)C)c1 (configuration not stated)
The inhibition of the first is lower: -29.8% for the first, -0.42% for the second.

Compared with `CO/N=C/c1ccc(N2CCN(C(=O)c3cccc(Cl)c3)CC2)c([N+](=O)[O-])c1`, `Cc1c(C(=O)N2CCCc3ccccc32)oc2ccccc12` is lower in inhibition: 4.08% for the first, 0.38% for the second.

Going from `O=C(O)CCN=C1CCc2ccccc2N1` to `CC(=O)Nc1ccc(NC(=O)CSC2=NS(=O)(=O)c3ccccc3N2)cc1`, the inhibition falls from 9.07% to 0.2%.

Compared with `COc1ccc(CC(=O)Nc2nc(-c3ccc(F)c(F)c3)cs2)cc1OC`, `COc1ccc(-c2csc(-c3cccs3)n2)cc1OC` is higher in inhibition: -7.43% for the first, 3.25% for the second.

First: CC(C)(C)C(=O)OCc1nc(-c2ccc(O)c(O)c2)cs1
Second: CC1=CC2=NC(=O)CC(C)(C(=O)N(CC(=O)NC(C)(C)C)Cc3ccccc3)N2C=C1 (configuration not stated)
The inhibition of the first is lower: -1.7% for the first, 0.82% for the second.

Going from `COC(C[C@@H](O)C[C@H](O)[C@H](C)OCc1ccccc1)OC` to `O=[N+]([O-])c1ccc(N/N=C/c2ccccc2)cc1`, the inhibition rises from 4.92% to 5.14%.

First: C=CCNC(=O)CSc1nc2scc(-c3ccco3)c2c(=O)n1CC=C
Second: C=CCn1c(SCc2csc(C)n2)nc2scc(-c3ccc(C)o3)c2c1=O
The inhibition of the first is lower: -0.48% for the first, 0.24% for the second.

First: O=C(CCCN1C(=O)/C(=C/c2cccs2)SC1=S)Nc1ccc(O)cc1
Second: Cc1c(C(=O)N2CCCc3ccccc32)sc2nc(-c3ccccc3)cn12
The inhibition of the first is lower: -3.39% for the first, 2.92% for the second.

Compared with `CCC/C(C)=N\Nc1nc2c(c(=O)n(C)c(=O)n2C)n1C`, `Cc1ccccc1OCCOc1ccc([N+](=O)[O-])cc1/C=N/n1cnnc1` is lower in inhibition: 0.84% for the first, -2.64% for the second.

`Cc1cccc(-c2nc(Nc3ccc(O)cc3)c3ccccc3n2)c1` was tested, and the inhibition was 29.1% (active).
For `Cc1ccc(NS(=O)(=O)c2ccc(N/N=C/c3ccccc3OCC(=O)O)c([N+](=O)[O-])c2)c(C)c1`, the inhibition was 26.5% (active).
For `COc1ccc(OC)c(Nc2nc(-c3ccc(O)c(O)c3)cs2)c1`, the inhibition was 20.1% (active).
For `C=CCn1c(=S)[nH]c2scc(-c3ccco3)c2c1=O`, the inhibition was 18.5% (active).
With `Cc1cccc(COc2ccccc2/C=N/Nc2ccc([N+](=O)[O-])cc2)c1` the inhibition was 23% (active).
With `Cc1cccc2cc3c(N)c(C(=O)N4CCCc5ccccc54)sc3nc12` the inhibition was 18.9% (active).
In the case of `COc1ccc(-c2csc3nc(-c4ccccc4F)oc(=O)c23)cc1OC`, the inhibition is reported as 21.9% (active).
